According to PubChem BioAssay AID1159580 (chemical genetic matrix, 2015):
The campaign covered roughly 5,500 compounds. About 2,000 (36%) were called active. Inconclusive results (about 18%) are left out. Cut-off read from the data, not from the text of the source: active = normalized growth mostly below about 0.91 (no sharp cut-off); inconclusive = no clear call, values can overlap the other calls; inactive = mostly above about 0.92. The list shows a part of the results.

Assay: chemical genetic growth profiling, strain panel (AID 1159580);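 note: tested at 20 µM; growth read once vehicle control cultures reached saturation at 30 °C; 1 = growth at the plate median or of vehicle wells; lower values mean less growth of the strain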
Conditions: S. cerevisiae deletion strains, growth OD
[1] = locus YAL040C, strain CLN3, active compounds read low
[2] = locus YCL061C, strain MRC1 (second series), active compounds read low
[3] = locus YER002W, strain NOP16, active compounds read low
[4] = locus YGR078C, strain PAC10, active compounds read low
[5] = locus YGR229C, strain SMI1, active compounds read low
[6] = locus YJR075W, strain HOC1, active compounds read low
[7] = locus YNL175C, strain NOP13, active compounds read low
[8] = locus YNL197C, strain WHI3, active compounds read low
[9] = locus YNL224C, strain SQS1, active compounds read low
[10] = locus YNL322C, strain KRE1, active compounds read low
[11] = locus YOR083W, strain WHI5 (second series), active compounds read low

Measured: normalized growth

NCCNC(=O)Cc1ccc(NC(=O)Cc2ccc(Nc3ncnc4c3ncn4[C@@H]3O[C@H](CO)[C@H](O)C3O)cc2)cc1 (some centres undefined)
inactive: [1] 1.01 | [2] 0.999 | [3] 0.999 | [4] 1.01 | [5] 1.03 | [6] 1 | locus YMR263W, strain SAP30, active compounds read low 1.01 | [7] 1.01 | [8] 1.02 | [9] 0.994 | [10] 1 | [11] 1.02

COC(=O)N1CCN(C(=O)Cc2ccc(Cl)c(Cl)c2)C(CN2CCCC2)C1 (centres undefined)
inactive: [1] 0.997 | [2] 1.01 | locus YDR150W, strain NUM1, active compounds read low 1 | locus YDR363W, strain ESC2, active compounds read low 1 | [3] 0.995 | [4] 1 | [5] 0.982 | [6] 1.01 | locus YMR307W, strain GAS1, active compounds read low 1 | locus YNL128W, strain TEP1, active compounds read low 1.01 | locus YNL153C, strain GIM3, active compounds read low 1 | [7] 1.01 | [8] 1.04 | [9] 1 | [10] 1.01 | [11] 1.05 | locus YPL241C, strain CIN2, active compounds read low 1

Cc1nc(-c2ccc(C(F)(F)F)cn2)[nH]c(=O)c1Cl
active: locus YLR113W, strain HOG1, active compounds read low 0.651 | locus YPL256C, strain CLN2, active compounds read low 0.72
inactive: locus YAR019C, strain CDC15, active compounds read low 0.899 | locus YBL105C, strain PKC1, active compounds read low 0.932 | locus YBR135W, strain CKS1, active compounds read low 0.916 | locus YBR136W, strain MEC1, active compounds read low 0.922 | locus YBR160W, strain CDC28, active compounds read low 0.922 | locus YDL017W, strain CDC7, active compounds read low 0.938 | locus YDL028C, strain MPS1, active compounds read low 0.909 | locus YDL101C, strain DUN1, active compounds read low 0.939 | locus YDL108W, strain KIN28, active compounds read low 0.921 | locus YDL132W, strain cdc53, active compounds read low 0.905 | locus YDL214C, strain PRR2, active compounds read low 0.86 | locus YDR052C, strain DBF4, active compounds read low 0.943 | locus YDR054C, strain cdc34, active compounds read low 0.887 | locus YDR226W, strain ADK1, active compounds read low 0.924 | locus YDR477W, strain SNF1, active compounds read low 0.833 | locus YER123W, strain YCK3, active compounds read low 0.692 | locus YER133W, strain GLC7, active compounds read low 0.831 | locus YFL009W, strain cdc4, active compounds read low 0.896 | locus YFL029C, strain CAK1, active compounds read low 0.901 | locus YFR003C, strain YPI1, active compounds read low 0.929 | locus YFR019W, strain FAB1, active compounds read low 0.908 | locus YFR028C, strain CDC14, active compounds read low 0.918 | locus YGR040W, strain KSS1, active compounds read low 0.834 | locus YGR052W, strain FMP48, active compounds read low 0.815 | locus YGR092W, strain DBF2, active compounds read low 0.689 | locus YHR079C, strain IRE1, active compounds read low 0.639 | locus YHR082C, strain KSP1, active compounds read low 0.945 | locus YHR205W, strain SCH9, active compounds read low 0.978 | locus YIL147C, strain SLN1, active compounds read low 0.919 | locus YJL095W, strain BCK1, active compounds read low 0.675 | locus YJL128C, strain PBS2, active compounds read low 0.928 | locus YJL157C, strain FAR1, active compounds read low 0.813 | locus YJR016C, strain ILV3, active compounds read low 0.924 | locus YJR066W, strain TOR1 (second series), active compounds read low 0.769 | locus YJR066W, strain TOR1, active compounds read low 0.848 | locus YKL048C, strain ELM1, active compounds read low 0.927 | locus YKL067W, strain YNK1, active compounds read low 0.857 | locus YKL101W, strain HSL1, active compounds read low 0.88 | locus YKL193C, strain SDS22, active compounds read low 0.903 | locus YKL203C, strain TOR2, active compounds read low 0.886 | locus YLR133W, strain CKI1, active compounds read low 0.857 | locus YLR403W, strain SFP1, active compounds read low 0.809 | locus YML070W, strain DAK1, active compounds read low 0.825 | locus YMR001C, strain CDC5, active compounds read low 0.914 | locus YMR205C, strain PFK2 (second series), active compounds read low 0.859 | locus YMR277W, strain FCP1, active compounds read low 0.893 | locus YNL006W, strain LST8, active compounds read low 0.957 | locus YNL020C, strain ARK1, active compounds read low 0.853 | locus YNL161W, strain CBK1, active compounds read low 0.912 | locus YNL183C, strain NPR1, active compounds read low 0.696 | locus YNL207W, strain RIO2, active compounds read low 0.919 | locus YNL222W, strain SSU72, active compounds read low 0.905 | locus YNL307C, strain MCK1 (second series), active compounds read low 0.826 | locus YOL078W, strain AVO1, active compounds read low 0.896 | locus YOL136C, strain PFK27, active compounds read low 0.868 | locus YOR061W, strain CKA2, active compounds read low 0.858 | locus YOR119C, strain RIO1, active compounds read low 0.821 | locus YOR231W, strain MKK1, active compounds read low 0.685 | locus YOR329C, strain SCD5, active compounds read low 0.93 | locus YPL031C, strain PHO85, active compounds read low 0.787 | locus YPL153C, strain RAD53, active compounds read low 0.755 | locus YPL204W, strain HRR25, active compounds read low 0.777 | locus YPL209C, strain IPL1, active compounds read low 0.926 | locus YPR025C, strain CCL1, active compounds read low 0.923 | locus YPR106W, strain ISR1, active compounds read low 0.95 | locus YPR111W, strain DBF20, active compounds read low 0.937 | strain NNK1, active compounds read low 0.932 | strain TSCII, active compounds read low 0.888
